In PubChem BioAssay AID1347076 (National Center for Advancing Translational Sciences (NCATS), 2019):
The whole screen tested about 400,000 compounds, of which about 13,000 (3.2%) were called active. About 18% were inconclusive and are not listed. Shown is part of a subset that was picked to be rich in actives. A number with no mark means an inactive call. Calls follow the shape of the dose curve; as a rule, active = well fitted cell-killing curve with a large enough effect; inconclusive = small, poorly fitted or top-dose-only effect, or effect the other way; inactive = flat fitted curve, though single readings scatter.

Assay: qHTS assay for MDR1-selective chemotherapeutics: Primary screen using the drug-selected MDR subline cells KB-V1; also: nearly all actives have a fitted effect of over 60% in size
Details: KB-V1 MDR cells viability, CellTiter-Glo, 72 h; series mostly up to 46.1 µM; activity change, negative = cytotoxicity: at the top concentration
Source text: A prime difficulty in effectively treating cancer is the development of cellular resistance to multiple structurally unrelated anticancer drugs, a phenomenon known as multidrug resistance (MDR). […] Numerous strategies to overcome P-gp-mediated MDR have been explored, including the design of drugs that evade recognition and efflux, and development of inhibitors to block efflux and restore drug accumulation. […] An alternative approach is to exploit resistance by identifying drugs that target MDR cells over the non-resistant parental cells from which they were selected. […] The development of MDR1-selective agents represents a new strategy for resolving multidrug resistance, as it remains a long-standing clinical challenge for cancer chemotherapy.
Our goal is to identify compounds that selectively kill P-gp-expressing MDR cells. We will identify MDR1-selective compounds by comparing toxicity of compounds in the screening library against parental, drug-naive (KB-3-1) adenocarcinoma cells as well as their drug-selected MDR sub-line (KB-V1). The differential toxicity of compounds against these two cell lines will be used to identify MDR1-selective compounds, whose cytotoxicity is potentiated, rather than diminished, by P-gp expression. This assay will be utilized to conduct a quantitative high-throughput screen (qHTS) in collaboration with the NIH Chemical Genomics Center to identify selective agents, and probe hits arising from the screen will be validated using secondary assays and characterized through a well-established follow-up research program. This screen was run against the entire NCGC library collection of about 400,000 compounds.
NIH Molecular Libraries Probe Production Network [MLPCN]
NIH Chemical Genomics Center [NCGC]
PI: Michael Gottesman, National Cancer Institute, NIH
Briefly, 5 microL of media containing either KB-V1 cells (columns 1-2, 4-48) are dispensed into Greiner white, treated solid-bottom 1536-well assay plates (media-only control is added to column 3). Compounds are then transferred via Kalypsys pin tool equipped with 1536-pin array (10 nL slotted pins, V&P Scientific, San Diego, CA). Following addition of compound, the plates are incubated at 37 degrees C for 72 hours. CellTiter-Glo (2.5 µL/well) is then added, and the plates are read in a ViewLux reader (Perkin-Elmer, clear luminescence filter, 1 second exposure, 1x binning) following a 10 minute incubation. All cells are dispensed in DMEM phenol-red free media containing 10% FBS.
Library plates were screened starting from the lowest and proceeding to the highest concentration. Vehicle-only plates, with DMSO being pin-transferred to columns 5-48, will be inserted uniformly at the beginning and the end of each library in order to monitor and record any shifts in the background, which can be affected by reagent dispensers or loss in enzyme activity over time. Screening data will be corrected, normalized, and concentration-effect relationships will be derived by using publicly-available NCGC, NCATS curve fitting algorithms (http://ncgc.nih.gov/pub/openhts).
% is scaled to controls: 0 for no effect and ±100 for the full control effect; potency is read from the fitted curve at half-maximal effect.

| SMILES | Potency | activity change, negative = cytotoxicity [%] |
| --- | --- | --- |
| Cc1nc2ccccc2c2oc(C(=O)NCCCN3CCC(C)CC3)cc12 |  | -3.06 |
| Cc1ccc(NC(=O)Nc2cccnc2)cc1 |  | -4.27 |
| CN(NC(=O)c1ccccc1F)c1nc(C(F)(F)F)nc2ccccc12 |  | -12 |
| CCOc1ccc(S(=O)(=O)N2CCCC(C(=O)N3CCC(C(N)=O)CC3)C2)cc1Cl (stereo not drawn) |  | -2.55 |
| Cc1cc(Br)ccc1NC(=O)CCCOc1cc(=O)n(C)c2ccccc12 |  | -28.2 |
| O=C1OCC2=C1C(c1ccc(Cl)cc1)c1cc3c(cc1O2)OCO3 (stereo not drawn) | 23.1 µM (active) |  |
| Cc1ccc(-c2nc(COC(=O)c3c(C)noc3C)cs2)cc1 | 23.1 µM (active) |  |
| Cc1ccn(CC(=O)NC2CCCN(Cc3ccccc3F)C2)n1 (stereo not drawn) |  | -2.26 |
| CCc1ccc(-c2cc(C(=O)NCc3ccco3)c3ccccc3n2)s1 |  | 1.92 |
| CN(Cc1cncn1C)c1ncnc2ccc(-c3ccc4c(c3)OCO4)cc12 |  | 0 |
| CCN(CCCNC(=O)c1cc(Nc2ccc(OC)cc2)nc2ccccc12)c1cccc(C)c1 |  | 26.8 |
| CCn1c(Cc2ccc(OC)cc2)nnc1SCC(=O)Nc1ccc(N2CCOCC2)cc1 |  | -26.1 |
| CCn1nc(C)c(/C=N/NC(=O)Cc2ccc(Cl)cc2)c1C |  | 14.2 |
| Cc1ccc(OCC(=O)NC(C)c2ccccc2)c([N+](=O)[O-])n1 (stereo not drawn) |  | -8.09 |
| Cc1c(C(=O)NC2CCCCC2)oc2ccccc12 |  | -17.7 |
| CCN(CC)c1cc(NC2CCCCC2)c2c3c(onc13)-c1ccccc1C2=O |  | 25.8 |
| Nc1[nH]c(C(=O)c2ccccc2)c(-c2ccc(Br)cc2)c1C(=O)NC1CC1 |  | -35 |
| CC(NC(=O)c1cccc2ccccc12)c1ccc2c(c1)CCCC2 (stereo not drawn) | 20.6 µM (active) |  |
| CNC(=S)NNC(=O)c1ccc(N(C)C)cc1 | 11.6 µM (active) |  |
| COc1cccc(Cn2c(SCc3ccc(C(=O)N4CCCCC4)cc3)nc3ccncc32)c1 |  | 13.1 |
| CCOC(=O)c1ccc(NC(=O)C2CC(=O)NC(=Nc3ccc(C)c(C)c3)S2)cc1 (stereo not drawn) |  | 0 |
| Nc1ncnc2c1ncn2[C@@H]1O[C@H](C(=O)N2CCSC2)[C@@H](O)[C@H]1O |  | 14.4 |
| CC(C)C[C@H]1CNC(=S)N1C[C@H]1CCCN1C[C@H](Cc1ccc(O)cc1)N1C[C@H](Cc2ccc(O)cc2)N(CC2CCCCC2)C1=S |  | -8.38 |
| CC(C)(C)OC(=O)N1CCC(c2c(C(=O)Nc3ccc4c(c3)OCO4)cnn2-c2ccccc2)CC1 |  | -13.9 |

| SMILES | Potency | activity change, negative = cytotoxicity [%] |
| --- | --- | --- |
| COc1cccc(CNC(=O)CN2C(=O)NC(Cc3ccccc3)(c3ccccc3)C2=O)c1 (stereo not drawn) |  | -1.58 |
| CCCC1=Nc2cc(C(=O)NCCN3CCCC3)ccc2Sc2ccccc21 |  | -2.03 |
| O=C(NC1CCCC1)c1cc(-c2ccccc2)on1 | 16.4 µM (active) |  |
| Cn1c(CNC(=O)C(C)(C)C)nc2ccccc21 |  | -2.97 |
| O=C1CCCc2c1[nH]c1ccc(Br)cc21 | 0.517 µM (active) |  |
| C[C@]1(C(=O)NCCc2c[nH]c3ccccc23)C=C[C@@H](Cc2ccccc2)N1C(=O)c1ccccc1 |  | -0.929 |
| Cc1oc(C)c2c(=O)cc(-c3ccc4c(c3)OCO4)cc(OC(=O)c3ccc(Cl)cc3)c12 |  | 17.3 |
| CCOC(=O)C1CCCN(S(=O)(=O)c2cc(-c3cc(C)no3)ccc2OC)C1 (stereo not drawn) |  | 4.24 |
| Cc1occc1C(=O)Nc1nnc(C2CCCCC2)s1 | 16.4 µM (active) |  |
| COc1ccc(C(=O)NC2CC(C)(C)NC(C)(C)C2)cc1OC |  | -11.1 |
| Cn1c(-c2ccc(F)cc2)cnc1SCC(=O)NCc1ccco1 |  | -15.2 |
| CCS(=O)(=O)Nc1cc(C(=O)OC)ccc1C(=O)OC |  | 12.8 |
| Brc1ccccc1/C=N/Nc1nc2ccccc2o1 |  | 16.2 |
| CC1(C(=O)NS(=O)(=O)c2cccc(OC(F)F)c2)CCN1C(=O)C1CC1 (stereo not drawn) |  | -4.92 |
| O=C(Nc1ccc(-c2nc3ccccc3[nH]2)cc1)c1ccncc1 |  | 21.2 |
| Cc1cccc2cc(CN(C(=O)c3cccs3)c3ccccc3)c(=O)[nH]c12 | 23.1 µM (active) |  |
| Cc1ccc(O)c(CNc2nc3ccccc3n2C)c1 | 16.4 µM (active) |  |
| COc1ccc(C(C)(C)C)cc1NC(=O)CN(C)C1=NS(=O)(=O)c2ccccc21 |  | -22.1 |
| CC(C)c1ccc(S(=O)(=O)Nc2ccc(O)c(Sc3nc4ccccc4s3)c2)cc1 | 16.4 µM (active) |  |
| CC(OC(=O)c1ccc(NC(=O)CC#N)cc1)C(=O)Nc1ccc(S(=O)(=O)N2CCCC2)cc1 (stereo not drawn) |  | -7.06 |
| Cc1c(CCO)sc[n+]1CC(=O)c1ccc2ccccc2c1 |  | 9.94 |
| O=c1c(NCc2cccs2)nccn1-c1ccccc1 |  | 9.24 |
| COc1ccc(CN2C[C@H]3CON(C)[C@H]3C[C@H]2c2ccc(-c3cccc(F)c3)cc2)cc1 |  | 0.771 |
| CCCCN1CC(C)(C)[C@H](CC(=O)Nc2ccc(Br)cc2)C1=O |  | 9.65 |
